HEK cytotox – kills HEK 293 cells. HEK 293 viability, ATP luminescence (CellTiter-Glo), 48-72 h. Potency, µM (series often up to 115 µM), without a hit: top-dose activity change, negative = cytotoxicity, actives largely listed as inhibitors. 94,000 tested, 6.6% active. AID 1345083; note: nearly all actives have a fitted effect of over 60% in size
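Viability of HEK 293 cells, plated at 250 cells/well, was judged by cellular ATP after compound treatment for 48 or 72 hr. Luminescence was imaged 10 min after CellTiter-Glo addition at room temperature.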
NIH3T3 tox – NIH 3T3 cell cytotoxicity; NIH 3T3 viability, CellTiter-Glo ATP luminescence, 48-72 h; Potency, µM (doses to about 96.7 µM), for the others: top-dose activity change, negative = cytotoxicity, hits mostly inhibitors; 94,000 tested, 4.3% active; note: nearly all actives have a fitted effect of over 55% in size
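NIH 3T3 cells at 400 cells/well received 23 nL of compound by pintool and were incubated 48 or 72 h at 37 °C. Viability was read as ATP-coupled CellTiter-Glo luminescence.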
hNpr1 antagonist – antagonists of human natriuretic peptide receptor Npr1 | P16066 | HEK293 hNpr1 GloSensor cGMP, ANP-stimulated luminescence | Potency, µM (titrated, usually from 46.3 µM), without a hit: at the top dose activity change, negative = inhibition, hits mostly inhibitors | 76,000 tested, 1.6% active | AID 1347048; calls by dose curve; note: nearly all actives have a fitted effect of over 60% in size
Target sequence (P16066 whole entry, looked up): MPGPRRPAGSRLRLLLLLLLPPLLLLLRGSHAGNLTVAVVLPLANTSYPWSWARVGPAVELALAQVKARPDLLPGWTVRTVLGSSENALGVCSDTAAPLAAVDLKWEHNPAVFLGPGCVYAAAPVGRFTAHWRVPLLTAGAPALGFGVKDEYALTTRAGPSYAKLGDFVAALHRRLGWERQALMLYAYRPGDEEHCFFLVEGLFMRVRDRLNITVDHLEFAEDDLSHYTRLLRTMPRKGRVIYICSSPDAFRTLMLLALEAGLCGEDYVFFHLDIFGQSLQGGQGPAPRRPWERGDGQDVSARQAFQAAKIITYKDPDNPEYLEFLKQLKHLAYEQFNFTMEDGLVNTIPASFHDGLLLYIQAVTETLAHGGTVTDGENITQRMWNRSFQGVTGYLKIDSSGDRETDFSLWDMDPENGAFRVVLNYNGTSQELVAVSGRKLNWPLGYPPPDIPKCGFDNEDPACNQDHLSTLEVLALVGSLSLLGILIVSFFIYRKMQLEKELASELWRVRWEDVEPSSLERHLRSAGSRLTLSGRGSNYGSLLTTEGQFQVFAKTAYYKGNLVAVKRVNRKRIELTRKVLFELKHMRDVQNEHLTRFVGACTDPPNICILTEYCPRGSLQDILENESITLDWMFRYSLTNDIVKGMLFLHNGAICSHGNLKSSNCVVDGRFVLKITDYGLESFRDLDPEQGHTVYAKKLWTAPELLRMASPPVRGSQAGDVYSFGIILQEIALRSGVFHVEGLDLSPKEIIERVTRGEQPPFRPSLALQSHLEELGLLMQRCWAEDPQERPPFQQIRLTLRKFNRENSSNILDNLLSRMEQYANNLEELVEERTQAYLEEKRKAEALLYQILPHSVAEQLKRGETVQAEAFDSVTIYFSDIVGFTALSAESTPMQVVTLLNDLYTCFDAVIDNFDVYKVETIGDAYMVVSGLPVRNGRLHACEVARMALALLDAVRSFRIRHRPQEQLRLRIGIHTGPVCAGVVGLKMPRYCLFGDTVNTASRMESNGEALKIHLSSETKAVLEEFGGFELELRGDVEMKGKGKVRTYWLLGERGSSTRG
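Compound pre-incubated 30 min at room temperature on GloSensor-loaded HEK293 cells stably carrying hNpr1 and the pGS-40F cGMP biosensor. Stimulation uses hNppA at 0.1 nM final; luminescence is taken at baseline and 20 min post-agonist.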
FLuc inh – inhibitors of firefly (Photinus pyralis) luciferase | P08659 | purified P. pyralis luciferase, luminescence, biochemical | Potency, µM (titrated, usually from 115 µM), hits mostly inhibitors | 76,000 tested, 2.5% active | AID 1347043; note: nearly all actives have a fitted effect of over 65% in size
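Purified P. pyralis luciferase (10nM final) in 50mM Tris acetate pH 7.5, 10mM Mg acetate, 0.01% Tween-20, 0.05% BSA with 10uM D-luciferin and 10uM ATP. Compounds titrated qHTS. Luminescence imaged on CCD.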
* marks the source's active call; other numbers are inactive results; [ ] = another dose, or the depositor's remark. Only some compounds are listed: those with a hit (about 11% of all), similar ones and a draw of the others. Unless noted, calls come from the whole dose curve; as a rule, active = well fitted curve in the direction sought with a large enough effect; inconclusive = small, poorly fitted or top-dose-only effect, or another doubt; inactive = no such curve, though single readings can be large; an effect the other way counts as inactive or inconclusive. % is set by controls: 0 for no effect and ±100 for the full control effect; potency is the fitted concentration of half-maximal effect.

C[S+](=O)([O-])c1cccc(-c2ccc3ncn(-c4ccc(F)cc4F)c(=O)c3n2)c1 was read as HEK cytotox inconclusive, NIH3T3 tox inconclusive, hNpr1 antagonist 0.1%[70.6 µM] and FLuc inh inactive.
Screening COc1cccc(-c2cc(C(=O)NCC(=O)c3ccccc3)c3cnn(C)c3n2)c1 returned HEK cytotox -19.0% and NIH3T3 tox -29.4%.
`c1ccc(COc2ccccc2Cc2nc(-c3cccnn3)no2)cc1` gave HEK cytotox inconclusive, NIH3T3 tox inconclusive, hNpr1 antagonist 4.2% and FLuc inh inactive.
`O=C(Nc1cnc(-c2cccc(Cl)c2)nc1)c1ccc(F)cc1Cl` gave HEK cytotox inconclusive, NIH3T3 tox inconclusive, hNpr1 antagonist inconclusive and FLuc inh 11.2µM*.
Screening Cc1noc(-c2cccc(OC3CN(S(=O)(=O)c4cn(C)cn4)C3)c2)n1 returned HEK cytotox -7.7%, NIH3T3 tox -21.0%, hNpr1 antagonist -5.9% and FLuc inh inactive.
For CCC(C)NC(=O)C1CCN(C(=O)c2nnn3c2COC(c2ccc(C)cc2)C3)CC1 (stereo not drawn) the results were HEK cytotox -3.8%, NIH3T3 tox -16.5%, hNpr1 antagonist -2.2% and FLuc inh inconclusive.
Screening COc1ccc(-c2cc(-c3c(C)noc3C)c3cncn3c2)cc1 returned HEK cytotox inconclusive, NIH3T3 tox inconclusive, hNpr1 antagonist -3.0%[70.6 µM] and FLuc inh inactive.
Screening Cc1noc(-c2cccc(F)c2)c1C(=O)NCc1cccc2ccccc12 returned HEK cytotox inconclusive, NIH3T3 tox -16.7%, hNpr1 antagonist 1.1% and FLuc inh inactive.
Screening Cc1noc(C)c1-c1cc2cc(C(C)C)oc2c(-c2c(C)noc2C)n1 returned HEK cytotox inconclusive, NIH3T3 tox inconclusive, hNpr1 antagonist -3.6%[70.6 µM] and FLuc inh inactive.
For O=C(c1ccc(Cl)cc1)N1CCC(n2cnnc2-c2ccccc2)CC1 the results were HEK cytotox 3.7%, NIH3T3 tox inactive, hNpr1 antagonist 1.6% and FLuc inh inactive.
Screening Cc1cc(N2CCC(NCc3nc[nH]c3C)CC2)nc(-c2ccccc2O)n1 returned HEK cytotox inconclusive, NIH3T3 tox 35.5µM*, hNpr1 antagonist -2.1% and FLuc inh inactive.
For Cc1cc(=O)n(CC(=O)NCc2ccc(F)cc2)c(N2CCc3ccccc3C2)n1 the results were HEK cytotox 44.7µM*, NIH3T3 tox inconclusive, hNpr1 antagonist -25.0% and FLuc inh inactive.
For N#CC1(c2ccc(-c3cccc(CN4CCOCC4)c3)cc2)CCCC1 the results were HEK cytotox inconclusive, NIH3T3 tox inconclusive, hNpr1 antagonist -8.2% and FLuc inh 35.5µM*.
`COCc1ncc(CN2CC[C@@H](c3ccc4ccccc4c3)[C@H](O)C2)cn1` gave HEK cytotox -16.1%, NIH3T3 tox -27.5%, hNpr1 antagonist -0.9% and FLuc inh inactive.
For CC1(c2ccccc2)N(Cc2ccc(O)cc2)C(=O)OC12CCN(CC1CC1)CC2 (stereo not drawn) the results were HEK cytotox inconclusive, NIH3T3 tox 79.4µM*, hNpr1 antagonist -7.8%[70.6 µM] and FLuc inh inactive.
Screening CN1CCC(C(=O)N2Cc3ccccc3CC3(CCCN(CC4CCOCC4)C3)C2)CC1 (stereo not drawn) returned HEK cytotox -10.5% and NIH3T3 tox -15.9%.
For Cn1cc(-c2cccc(OC(F)(F)F)c2)c2nc(CN3CCNC(=O)C3)cn2c1=O the results were HEK cytotox -24.1%[172 µM], NIH3T3 tox 100µM*, hNpr1 antagonist -5.9%[70.6 µM] and FLuc inh inactive.
For CC(C)(C)c1ccc(-c2cc(C[C@H]3CNCC[C@H]3CC(=O)N3CCCCC3)no2)cc1 the results were HEK cytotox inconclusive, NIH3T3 tox 35.5µM*, hNpr1 antagonist 4.1%[70.6 µM] and FLuc inh inactive.
`CC(C)(C)C(=O)N1CC[C@@H](CC(=O)O)[C@@H](CC2=NCCc3ccc(C(C)(C)C)cc32)C1` gave HEK cytotox -25.0%[172 µM], NIH3T3 tox 100µM*, hNpr1 antagonist 5.9%[70.6 µM] and FLuc inh inactive.
Screening COc1ccccc1Nc1ccnc(N2CCC(NC(=O)c3ccccc3)CC2)n1 returned HEK cytotox inconclusive and NIH3T3 tox -9.8%.
CCCCn1c(=O)c(C(=O)N2CCN(C(=O)Cc3ccc(OC)cc3)CC2)nc2cccnc21 was read as HEK cytotox -6.7% and NIH3T3 tox -20.7%.
Screening CC(C)C[C@@H]1N[C@H](C(=O)NC2CCC2)Cc2cn(CC3CC3)c3cccc1c23 returned HEK cytotox 56.2µM*, NIH3T3 tox inconclusive, hNpr1 antagonist 3.4%[70.6 µM] and FLuc inh inactive.
`CC(=O)N1CC2(CCN(C(=O)c3ccc(Cl)cc3)CC2)Cc2ccccc21` gave HEK cytotox inconclusive and NIH3T3 tox 10µM*.
Screening COc1ccccc1-c1cccc(CN2CCC(NC(=O)c3ccc(C)cc3)CC2)c1 returned HEK cytotox 50.1µM* and NIH3T3 tox inconclusive.
Screening COc1cccc(CN2Cc3cc(NC(=O)c4ccc([N+](=O)[O-])cc4)ccc3OCC2=O)c1OC returned HEK cytotox 39.8µM*, NIH3T3 tox inconclusive, hNpr1 antagonist inconclusive and FLuc inh inactive.
`O=C(NCc1ccccc1)c1nc2sccn2c1-c1ccncc1` gave HEK cytotox 112µM* and NIH3T3 tox inconclusive.
`COc1cccc([S+](=O)([O-])N2CCC3(CC(c4cccc(C(F)(F)F)c4)=NO3)C2)c1` (stereo not drawn) gave HEK cytotox -28.4% and NIH3T3 tox -24.5%.
Screening COc1cccc(C(=O)N2CCN(C(=O)c3cccc(-c4ccccn4)c3)CC2)c1 returned HEK cytotox inconclusive and NIH3T3 tox -19.7%.
`O=C(NCc1ccncc1)[C@@H]1C[C@@H](c2ccc(F)cc2)N(Cc2ccccc2)C1` gave HEK cytotox inconclusive, NIH3T3 tox -16.0%[138 µM], hNpr1 antagonist 2.2%[70.6 µM] and FLuc inh inactive.
For COc1cc(CNC(=O)c2ccc3c(c2)NC(C)(CNc2ccccc2)CO3)cc(OC)c1 (stereo not drawn) the results were HEK cytotox 35.5µM*, NIH3T3 tox inconclusive, hNpr1 antagonist 1.0% and FLuc inh inactive.
CC(C)C[C@@H]1N[C@H](C(=O)O)Cc2cn(CC3CCC3)c3cccc1c23 was read as HEK cytotox 70.8µM*, NIH3T3 tox 79.4µM*, hNpr1 antagonist -10.5%[70.6 µM] and FLuc inh inactive.
Cc1cccc(C(=O)N2CCC3(CC2)CC(Cc2ccc(F)cc2)CCO3)c1 (stereo not drawn) was read as HEK cytotox 44.7µM*, NIH3T3 tox inconclusive, hNpr1 antagonist -15.7% and FLuc inh inactive.
`CC(C)CNC(=O)c1ccc2nc(-c3cccnc3)oc2c1` gave HEK cytotox -10.6% and NIH3T3 tox -21.2%.

Screening data from PubChem.
